# Sampled rows, rich in hits. Any-hit rate of the full collection: about 1.4%.
# Mtb MbtI inh: blocks the Mycobacterium tuberculosis siderophore enzyme MbtI; inhibition, % (concentration not given with the values); 100,000 tested, 0.89% active; purified MbtI enzyme, fluorescence intensity read-out; P9WFX0; AID 493033; in the data active = inhibition mostly above about 56%, no sharp cut-off; inactive = mostly below about 77%
# Target sequence (P9WFX0 whole entry, looked up): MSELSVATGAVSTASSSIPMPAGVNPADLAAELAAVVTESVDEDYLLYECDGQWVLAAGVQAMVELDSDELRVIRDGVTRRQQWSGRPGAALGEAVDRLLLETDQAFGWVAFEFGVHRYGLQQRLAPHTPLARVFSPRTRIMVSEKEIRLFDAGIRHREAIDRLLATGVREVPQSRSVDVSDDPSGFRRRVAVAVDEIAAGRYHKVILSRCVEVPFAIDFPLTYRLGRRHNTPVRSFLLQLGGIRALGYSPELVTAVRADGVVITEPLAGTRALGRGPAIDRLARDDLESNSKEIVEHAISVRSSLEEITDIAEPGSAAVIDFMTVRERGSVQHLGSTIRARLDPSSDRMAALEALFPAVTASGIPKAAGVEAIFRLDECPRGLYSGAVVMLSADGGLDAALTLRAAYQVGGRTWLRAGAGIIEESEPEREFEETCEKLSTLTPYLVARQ
# PV pol inh: inhibitors of poliovirus RNA polymerase binding and polymerization | P03300 | 150,000 tested, 0.66% active | poliovirus polymerase elongation, fluorescence polarization; active compounds read low | % elongation, % (compound at 16.7 µg/mL) | AID 588519; in the data active = % elongation below about 90%
# MenB inh: blocks the Mycobacterium tuberculosis MenB enzyme; inhibition, % (concentration not given with the values); MenB enzyme assay, absorbance read-out; AID 540299; P9WNP5; 100,000 tested, 0.43% active; in the data active = inhibition above about 21%, passing the limit was not always enough
# AID504770: E. coli YBA685 growth inhibition, screen for V. cholerae RctB inhibitors; E. coli YBA685 rctB-dependent plasmid, OD600 growth, 3 h; active compounds read low; z-score (test concentration not listed); 130,000 tested, 0.27% active; in the data active = z-score below about -2, passing the limit was not always enough
# Numbers without * were called inactive; . = no result shown.
SMILES,Mtb MbtI inh,PV pol inh,MenB inh,AID504770
CCCc1ccc(OCC(=O)Nc2scc(-c3cccs3)c2C(=O)OC)cc1,.,74*,.,.
O=C(CN1C(=O)CCC1=O)Nc1ccccc1Oc1ccccc1,.,.,.,-0.15
O=C(NN=C1C2CC3CC(C2)CC1C3)c1ccncc1,5,100,4,-0.1
Cc1ccc(-n2nnnc2-c2ccc3ccccc3n2)cc1,.,.,.,0.05
NCCS,51*,102,0,-0.05
CC(C)N(CC(=O)c1cccs1)Cc1ccccc1,100*,98,-8,1.4
O=C(CSc1nncc(=O)[nH]1)NCc1ccccc1,11,99,1,0.45
CC(C)CN(CC(C)C)c1nnc(N)s1,-12,.,.,-0.65
CC(C)Nc1nn(CN2CCN(C(=O)c3ccccc3)CC2)c(=S)s1,77*,91,-3,-0.5
CCOC(=O)c1c(NC(=O)c2cc(-c3cccc(OC)c3)on2)sc2c1CCCC2,.,77*,.,.
Cc1cccc(NC(=O)CC(NCc2ccco2)C(=O)O)c1C (stereo unspecified),-4,105,-11,-0.6
C=CCSc1ncc2c(=S)[nH]c(=S)[nH]c2n1,56*,93,-102,-0.2
CC12CCC(C1)C(C)(C)C2OCC(O)CN1CCN(c2cccc(Cl)c2)CC1 (stereo unspecified),.,.,.,-0.25
Cc1ccc(S(=O)(=O)N2CCOCC2)c(C)c1,1,103,2,-1.1
C=C(C)C1CC[C@]2(C(=O)O)CC[C@]3(C)[C@H](CC[C@@H]4[C@@]5(C)CC[C@H](O)C(C)(C)[C@@H]5CC[C@]43C)[C@@H]12 (stereo partly specified),.,104,-18,.
N#Cc1cnc(SCCc2ccccc2)nc1N,48,105,33*,-0.1
CN1CC(C(=O)Nc2ccc3c4c(cccc24)CC3)CC1=O (stereo unspecified),28,100,10,-0.5
COc1cccc(CN2COc3ccc4c(-c5ccccc5)cc(=O)oc4c3C2)c1,2,102,-14,1.4
O=c1oc2c3c(ccc2c2ccccc12)OCN(Cc1ccc(Cl)cc1)C3,.,88*,.,.
COc1cccc(C(=O)Nc2cc3cc(OC)ccc3oc2=O)c1,.,85*,.,.
Cc1cc(C(=O)Nc2sc3c(c2C#N)CCC3)no1,.,.,.,-0.2
COc1ccc(/C=C2\SC(=O)NC2=S)cc1OC,64*,90,-65,1.5
NCCN1CCCC1=O,-3,105,28*,1.6
Cc1nn(-c2ccccc2)c2c1P(=S)(N1CCOCC1)N(C)C(c1ccccc1)=N2 (stereo unspecified),80,82*,-5,-0.5
CC(=O)NC(CC(=O)n1nnc2ccccc21)c1ccccc1 (stereo unspecified),13,104,10,0.8
SMILES,Mtb MbtI inh,PV pol inh,MenB inh,AID504770
NC(=NCCCCCCN=C(N)/N=C(\N)Nc1ccc(Cl)cc1)/N=C(\N)Nc1ccc(Cl)cc1,24,100,-5,-5*
O=C(c1nn(-c2ccccc2)c(=O)c2ccccc12)N1CCN(c2ccccc2)CC1,-28,103,-2,-0.3
COCCNC(=O)c1cc(C(=O)c2cc(Cl)ccc2O)coc1=N,-18,113,-27,-1.1
Cc1nc2c3cccnc3nn2c(C)c1CCC(=O)NCc1ccccc1,.,104,.,.
N#CCC(=O)Nc1ccc(C(=O)NCc2ccccc2)cc1,-7,104,-3,0.35
Cc1ccc(NCc2nc3ccccc3s2)cc1,-1,100,-27,1.3
COc1ccc(OC)c(-c2nnc3n(Cc4ccc(C)cc4)c(=O)c4ccccc4n23)c1,.,64*,.,.
[O-]c1n[n+](-c2ccccc2)no1,.,96,-1,-3*
COc1ccc(-c2noc(=O)n2CCCC#N)cc1OC,0,103,31*,1.3
Cc1cc(=S)[nH]c2ccccc12,61*,104,-40,1
CN(C)c1nc(Nc2ccccc2)nc(N(C)C)n1,5,99,34,-0.5
COc1ccc(Nc2nc(N)nc(CN3CC(C)CC(C)C3)n2)cc1 (stereo unspecified),-3,99,11,-0.4
CC(C)(C)NCC(O)c1ccccc1Cl (stereo unspecified),-2,102,55*,0.75
CN1/C(=C/C=C(C#N)C#N)C=Cc2ccccc21,-7,104,-13,-0.8
COC(=O)C1=NNC2(c3ccc(C)cc3)C(=O)N(c3ccc(C)cc3)C(=O)C12 (stereo unspecified),-12,102,36*,1.5
O=C(O)CN1CCCCC1,4,100,31*,0.5
O=C1Nc2ccccc2-c2ccccc2N1,111,101,8,-0.25
CSC(=S)N(c1ccccc1)c1ccccc1,-7,102,.,0.45
COc1ccc(Cn2c(=O)[nH]c3cc(C(=O)NC4CCN(Cc5ccccc5)CC4)ccc32)cc1,7,104,30*,1.4
CCOC(=O)c1c(NC(=O)c2cc(-c3ccc(OC)cc3)on2)sc(C)c1C,.,84*,.,.
CN1C(=O)Cc2cc(S(=O)(=O)CCC(=O)Nc3cccc(C(F)(F)F)c3)ccc21,.,108,.,.
O=C(OCc1ccccc1)N1CCOCCN(C(=O)OCc2ccccc2)CCOCC1,-24,100,-20,-0.1
O=C(/C=C/S(=O)(=O)c1ccc(Cl)cc1)c1ccc(F)cc1,98*,98,9,-1.9
COc1ccc(NC(=O)N(CCN(C)C)Cc2cc3cc(OC)ccc3[nH]c2=O)cc1,80,103,34*,0.05
NC(=O)N/N=C/c1ccc([N+](=O)[O-])o1,10,101,-1,-3.5*
SMILES,Mtb MbtI inh,PV pol inh,MenB inh,AID504770
COc1cc2c(cc1OC)CC(C(=O)O)NC2 (stereo unspecified),-2,103,32*,1
c1ccc(CC(NCc2c[nH]c3ccccc23)c2ccccc2)cc1 (stereo unspecified),-11,.,.,-3.1*
CC(=O)Nc1scc2c1c(=O)oc1ccccc12,11,103,-17,-0.6
O=C1NC2(CCCC2)C(=O)N1CCC(=O)N(CC1CCCO1)c1nc2ccccc2s1 (stereo unspecified),-5,97,-26,-0.5
COc1cccc(C2NS(=O)(=O)N=C3CCCCCN32)c1OC(F)F (stereo unspecified),3,103,-13,-0.2
CC(C)n1cn[nH]c1=S,59*,96,-23,0.15
O=C(c1cc2c(s1)CCC2)N1CCc2ccccc2C1,0,104,.,1.6
O=C(O)C1(c2ccccc2)CCC(Nc2ccccc2)C1 (stereo unspecified),.,69*,-5,-1
O=C(/C=C/c1ccc2ccccc2n1)N1CCN(S(=O)(=O)c2ccc3c(c2)OCCCO3)CC1,-8,107,-33,0.3
Cc1cccc(N2CCN(CCCNC(=O)CCN3C(=O)c4cccnc4Sc4ccccc43)C(C)C2)c1 (stereo unspecified),-6,102,-4,-0.35
O=c1c(=Nc2ccc(O)cc2)c(=O)c2ccccc12,42,49*,.,0.1
Cc1nn(CCC#N)c2c1P(=S)(N1c3ccccc3CC1C)/C(=C1\N(C)c3ccccc3C1(C)C)C=N2 (stereo unspecified),57*,98,-60,1.9
C[C@@H]1NCCc2cc(O)c(O)cc21,76*,101,2,.
Cc1ccc(S(=O)(=O)NC(C)C(=O)N2CCN(c3cccc(Cl)c3)CC2)cc1 (stereo unspecified),1,102,-22,-0.55
O=C(CC(SC1CCCCC1)C(=O)O)c1ccc(Br)cc1 (stereo unspecified),.,102,-13,1.2
Cn1nc(C(=O)N2CCCCC2)c2c1-c1ccccc1SC2,87*,101,0,-1.1
CN(Cc1ccccc1)c1nnc(NC(=O)NCc2ccccc2)s1,-9,102,-13,-0.15
CC(C)(C)SCC(=O)O,-7,84*,7,0.15
COc1ccc(C2CC(O)CC(c3ccc(OC)cc3)C23C(=O)NC(=O)NC3=O)cc1 (stereo unspecified),.,107,-3,0.1
Cc1cccc(C(=O)Nc2nccs2)c1,.,.,.,-3.1*
